# From PubChem BioAssay
# Neddyl block: blocks human cullin neddylation | P61081+Q13564 | TR-FRET cullin neddylation, biochemical | inhibition, % at 25 µM | 360,000 tested, 0.58% active; in the data active = inhibition above about 36%
# NPR2 activator: GC-B (human) receptor activation; P20594; HEK293-GC-B cells, CNP EC30, cGMP TR-FRET; 0% at EC30 CNP, 100% saturating CNP; activation, % at 10 µM; 370,000 tested, 0.11% active; AID 1920062;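 active = activation at 10 µM reaching about 35% in either raw or pattern-adjusted values, limit read from the data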
# APOBEC3A inh: blocks human APOBEC3A ssDNA deamination; P31941; recombinant A3A, FAM/TAMRA ssDNA deamination fluorescence; inhibition, % at 20 µM; 330,000 tested, 0.41% active; AID 493011;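 active = at least 40% inhibition at 20 µM here, with at most 30% in a related deaminase screen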;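 note: plate controls were A3A with DMSO for no effect and wells lacking A3A enzyme for full effect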
# A3G deaminase: blocks human APOBEC3G single-stranded DNA deamination; recombinant A3G, ssDNA deamination FAM/TAMRA fluorescence; inhibition, % at 20 µM; 330,000 tested, 0.28% active;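 active = inhibition of at least 40% at 20 µM, with no more than 30% in the related APOBEC3A deaminase screen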;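 note: plate controls were DMSO wells with A3G for no effect and wells lacking A3G enzyme for full effect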
# NPR1 activator: GC-A (human) enzyme activation. AID 1671463. 370,000 tested, 0.14% active. activation, % at 10 µM. HEK293 GC-A cells, cGMP TR-FRET, EC30 ANP; 0% at EC30 ANP, 100% saturating ANP; in the data active = activation above about 40%
# Target sequence (P16066 whole entry, looked up): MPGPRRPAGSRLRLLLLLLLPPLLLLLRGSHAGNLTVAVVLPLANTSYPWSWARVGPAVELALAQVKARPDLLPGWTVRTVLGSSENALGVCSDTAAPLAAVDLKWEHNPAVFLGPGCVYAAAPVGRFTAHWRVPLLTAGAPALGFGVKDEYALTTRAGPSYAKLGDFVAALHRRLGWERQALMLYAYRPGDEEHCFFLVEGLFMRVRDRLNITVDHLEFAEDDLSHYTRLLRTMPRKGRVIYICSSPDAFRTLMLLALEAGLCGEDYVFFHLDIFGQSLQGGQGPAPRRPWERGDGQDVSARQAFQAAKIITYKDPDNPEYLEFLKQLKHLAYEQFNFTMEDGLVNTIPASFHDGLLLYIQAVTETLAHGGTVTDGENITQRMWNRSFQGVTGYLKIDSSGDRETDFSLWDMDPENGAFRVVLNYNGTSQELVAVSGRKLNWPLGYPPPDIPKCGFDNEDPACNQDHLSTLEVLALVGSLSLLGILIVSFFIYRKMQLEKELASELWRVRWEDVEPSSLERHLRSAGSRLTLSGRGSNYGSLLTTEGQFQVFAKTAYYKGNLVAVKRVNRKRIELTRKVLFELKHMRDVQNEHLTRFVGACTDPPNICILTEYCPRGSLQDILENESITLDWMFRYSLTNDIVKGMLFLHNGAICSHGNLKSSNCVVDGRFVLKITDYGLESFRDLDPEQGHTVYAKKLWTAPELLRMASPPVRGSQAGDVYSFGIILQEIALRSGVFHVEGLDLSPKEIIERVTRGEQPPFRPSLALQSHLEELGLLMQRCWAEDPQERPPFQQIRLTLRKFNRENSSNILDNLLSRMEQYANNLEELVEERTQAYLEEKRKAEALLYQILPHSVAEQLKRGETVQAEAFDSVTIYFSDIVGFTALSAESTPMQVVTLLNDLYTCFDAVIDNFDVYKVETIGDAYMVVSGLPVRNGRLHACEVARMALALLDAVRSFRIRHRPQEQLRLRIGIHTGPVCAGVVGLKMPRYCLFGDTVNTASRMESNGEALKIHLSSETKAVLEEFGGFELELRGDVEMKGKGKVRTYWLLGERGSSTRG
# PfG6PD inh: PfG6PD (Plasmodium falciparum) enzyme inhibition; PfGluPho enzyme, NADPH resazurin-diaphorase fluorescence; inhibition, % at 20 µM; 350,000 tested, 0.78% active; AID 504690;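 active = inhibition reaching at least a set limit at 20 µM in the primary screen, cut at about 59% in these data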;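 note: 0% = DMSO wells with substrate and 100% = DMSO wells lacking glucose-6-phosphate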
# The depositor's hits bear a star; · = not tested or not shown. Only some compounds are listed: those with a hit (about 2% of all), similar ones and a draw of the others.
SMILES,Neddyl block,NPR2 activator,APOBEC3A inh,A3G deaminase,NPR1 activator,PfG6PD inh
Nc1cc(N)cc(-c2nc3ccccc3[nH]2)c1,41*,-3,-4,-3,0,21
COc1cc2cc(-c3ccc(O)cc3O)nc(C)c2cc1OC,-19,-14,-1,-11,-47,26
O=C1OC(c2ccccc2)c2ccccc21 (configuration not stated),4,1,1,2,0,7
CCOc1cc(S(=O)(=O)Nc2cc(C)cc(C)c2)ccc1Cl,-4,47*,1,-7,-3,9
COc1ccc(Cn2c(O)c(/C=N/NC(=O)c3cccnc3)c3ccccc3c2=O)cc1,43*,7,·,·,1,-21
c1ccc(Cc2nn3c(C4COc5ccccc5O4)nnc3s2)cc1 (configuration not stated),-5,-1,4,16,6,44
O=C1COc2ccc(C(=O)COC(=O)c3ccccc3F)cc2N1,-52,0,1,-6,0,1
COC(=O)c1c(C)n(-c2ccc(C)cc2)c2ccc(O)cc12,8,-4,5,2,19,23
COc1ccc(OC)c(/C=C/C(=O)OCC(=O)NCc2cccs2)c1,52*,-3,0,-3,4,-6
O=S(=O)(c1ccc(F)cc1)N1CCN(Cc2cc3c(cc2Br)OCCO3)CC1,-9,-2,8,-12,-8,-3
Cc1ccc(C(=O)N/C(=C/c2ccc(-c3cc(C(F)(F)F)ccc3Cl)o2)C(=O)NCc2cccnc2)cc1,48*,1,-3,-6,-2,25
CCCCCCCCN1C(=O)[C@@H](CC(=O)NCc2ccc(C)o2)C[C@@]2(C(=O)OC)C1=C[C@H](COCc1ccccc1)O[C@@H]2C,·,9,·,·,-4,·
Nc1ccc(C(=O)N/N=C/c2cccc(Oc3ccccc3)c2)cc1,24,-4,1,4,-2,21
O=[N+]([O-])c1ccc2c(c1)N([O-])C1(CCCCC1)[N+]2=O,·,-2,·,·,-5,60*
N#Cc1c2c(c(Nc3ccc(F)cc3)n3c1nc1ccccc13)CCCC2,·,12,·,·,44*,-12
COc1ccc(C2CC(=O)N3CN(c4ccccc4F)CSC3=C2C#N)cc1OC (configuration not stated),-97,-9,-3,46*,1,68*
O=C(N/N=C/c1cn(-c2ccccc2)nc1-c1cccs1)c1ccncc1,44*,-1,-2,-3,-2,-14
COc1ccc(-c2cnc3c(NC=O)cc(-c4cc(OC)c(OC)c(OC)c4)cn23)cc1OC,25,39*,·,·,29,·
COC(=O)[C@]12C[C@H](CC(=O)N3CCN(C(=O)C4CC4)CC3)C(=O)N(CCc3ccc(OC)c(OC)c3)C1=C[C@H](C(C)(C)C)O[C@@H]2C,·,-2,·,·,4,·
CC(=O)OCCc1c2ccccc2c(CCCN(C)C)c2ccccc12,36*,1,3,-4,-1,5
COC(=O)c1cn(-c2ccc3c(c2)[C@@]2(CC(=O)N(C)C2c2ccccc2)C(=O)N3CC(C)C)nn1 (some centres not stated),·,-8,·,·,3,·
O=C(CSc1nc2ccccc2c(=O)n1-c1ccc(Cl)cc1)NNC(=S)Nc1ccccc1,·,-3,·,·,-2,·
CCOc1ccc(N(CC(=O)Nc2c(C)n(C)n(-c3ccccc3)c2=O)S(=O)(=O)c2ccc3c(c2)N(C(=O)C2CCC2)CC3)cc1,·,0,·,·,-4,·
COc1ccc(CCNC(=O)COC(=O)/C=C/c2cc(OC)ccc2OC)cc1,49*,-4,2,3,4,7
COc1ccc2[nH]c3c(c2c1)CCN[C@]31C(=O)N(Cc2ccccc2)c2ccccc21,·,6,·,·,2,·
SMILES,Neddyl block,NPR2 activator,APOBEC3A inh,A3G deaminase,NPR1 activator,PfG6PD inh
CC(C)c1ccc(S(=O)(=O)/N=C2\C=C(NS(=O)(=O)c3ccccc3)C(=O)c3ccccc32)cc1,-35,-5,·,·,-3,12
C=CC[C@]12C[C@@]3(O[C@H](c4ccc(C(F)(F)F)cc4)N=C3C[C@H](c3ccc(OC)cc3)[C@H]1C)N(Cc1ccncc1)C2=O,·,4,·,·,-2,·
COc1ccc(C(=O)Nc2ccc3oc(-c4cccnc4)nc3c2)cc1OC,41*,5,3,8,5,-17
Cc1cc(-c2n[nH]c(=S)n2Cc2ccco2)nn1C,1,0,-8,24,6,30
Cc1nc2oc3c(NCC4CCCO4)ncnc3c2c2c1COC(C)(C)C2 (configuration not stated),·,1,2,-4,8,13
CN(C)C=Nc1nc2c(Br)ccc(Br)c2cc1C(=O)NCC(C)(C)C,·,-8,·,·,48*,·
O=[N+]([O-])c1cc(/C=N/NC(=S)Nc2ccccc2Cl)ccc1Cl,-11,-5,1,-3,58*,11
Cc1cc(C)cc(N2C(=O)CC(Sc3ncn[nH]3)C2=O)c1 (configuration not stated),2,2,-2,41*,4,7
CCOC(=O)c1c(-c2ccc(C)o2)csc1NC(=S)NC(=O)c1ccccc1Br,-32,37*,-3,-7,18,21
COc1ccc(/C=N/NC(=O)CCOc2ccccc2C)cc1OC,-12,4,-7,-7,2,-8
Cc1ccccc1CS(=O)(=O)c1ncc(Cl)c(C(=O)Nc2ccc(F)cc2)n1,-3,10,0,4,42*,19
CCOC(=O)C1=C(Cc2ccc(F)cc2)C(=O)c2ccccc2C1=O,6,-3,7,16,9,98*
COc1cccc2[nH]c3ccccc3c(=O)c12,·,·,-6,-6,·,15
CC(=O)Nc1ccc(Nc2nc(C)c([N+](=O)[O-])c(Nc3ccc(NC(C)=O)cc3)n2)cc1,-49,38*,-4,-7,33,15
CC(C)c1ccc(Nc2nnc(SC3CCOC3=O)s2)cc1 (configuration not stated),9,14,0,-3,65*,4
COc1ccc(/C=C2/SC(=S)N(c3ccc(S(=O)(=O)Nc4nccs4)cc3)C2=O)cc1,80*,7,-4,-2,-12,-32
S=c1[nH]nc(-c2ccco2)n1-c1ccccc1Cl,0,4,-1,42*,0,17
CN[C@H]1C[C@H]2c3[nH]c4cccc(-c5ccc6c(c5)OCO6)c4c3CCN2C[C@H]1[C@H](C)O,·,-13,·,·,1,·
